In PubChem BioAssay:

Experiment: binders of probe aFGF10 on microarray, primary screen, stem cell growth factor project, biochemical, small-molecule microarray, fluorescence 635/667 (AID 1071);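 further: score merges 667 nm spot intensity and signal to noise from triplicate slides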
Details: higher = more signal

Row | SMILES | composite z-score
1 | CO[C@@H]1COC(=O)CC=C[C@@H](C)[C@H](OC)COC(=O)CC=C[C@H]1C | -0.228
2 | O=C1O[C@H](c2ccccc2)[C@H](c2ccccc2)N2[C@H]1[C@@H](C(=O)Nc1nc3ccccc3s1)[C@]1(C(=O)Nc3ccc(C#CC4(O)CCCCCC4)cc31)[C@H]2c1ccc(O)cc1 | 0.443
3 | O=C1O[C@@H](c2ccccc2)[C@@H](c2ccccc2)N2[C@@H](c3ccccc3OCCO)[C@]3(C(=O)Nc4ccc(C#CC5=CCCCC5)cc43)[C@@H](C(=O)O)[C@H]12 | 0.627
4 | O=C1O[C@@H](c2ccccc2)[C@@H](c2ccccc2)N2[C@@H](c3ccc(O)cc3)[C@]3(C(=O)Nc4ccccc43)[C@@H](C(=O)N3CCN(c4ncccn4)CC3)[C@H]12 | 0.0271
5 | C[N+](C)(C)CCCCNC(=O)[C@@H]1C[C@@H]2C(=O)N3CCC[C@H]3C(=O)N2[C@@H]1c1cccc(OCCO)c1 | 0.712
6 | C=CC[C@@]1(C(=O)N2CCOCC2)N=C(c2ccc(OCCCO)cc2)O[C@@H]1c1ccccc1 | 0.351
7 | CCC#CCN(Cc1ccccc1Br)[C@H](/C=C/c1ccccc1)[C@@H](O)Cc1ccccc1 | -0.61
8 | O=C(NCc1ccccc1)c1ccc(Br)cc1[N+](=O)[O-] | 0.438
9 | CC(C)N1CC=CC23O[C@@H]4/C=C\CCCOC(=O)C4[C@H]2C(=O)N(CCCCCO)[C@@H]3C1=O (stereo partly specified) | -1.52
10 | O=C1OCC=C[C@H]2OC34C=CCN(Cc5ccccc5)C(=O)[C@H]3N(CCO)C(=O)[C@@H]4[C@@H]12 (stereo partly specified) | -0.387
11 | O=C1O[C@H](c2ccccc2)[C@H](c2ccccc2)N2[C@H]1[C@@H](C(=O)NC[C@H](O)c1ccccc1)[C@]1(C(=O)Nc3ccc(C#CC4=CCCCC4)cc31)[C@H]2c1ccc(OCCO)cc1 | 0.423
12 | COc1ccc(-c2ccccc2[C@@H]2N[C@H](C(=O)O)CC[C@H]2C)cc1 | 0.277
13 | CCOC(=O)C[C@H]1[C@H](OC(=O)c2cc3ccccc3oc2=O)[C@@H](NC(=O)C2CCCCC2)c2cc(OCCCO)ccc2N1C(=O)c1ccc2ccccc2n1 | 0.414
14 | NC(=O)NCC#Cc1ccc2c(c1)[C@]1(C(=O)N2)[C@H](C(=O)N2CCCCCCC2)[C@H]2C(=O)O[C@H](c3ccccc3)[C@H](c3ccccc3)N2[C@@H]1c1ccccc1OCCO | 0.921
15 | Cc1ccc(N2C(=O)c3ccccc3[C@@H](C(=O)NCc3ccccc3)[C@@H]2c2ccc(CO)cc2)nc1 | -0.741
16 | COC(=O)C(CC#Cc1ccc2c(c1)[C@]1(C(=O)N2)[C@H](C(=O)N2CCCCCCC2)[C@H]2C(=O)O[C@H](c3ccccc3)[C@H](c3ccccc3)N2[C@@H]1c1ccc(O)cc1)C(=O)OC | -0.542
17 | COc1ccc([Si](C)(C)[C@@H]2[C@@H](CCO)O[C@]3(C(=O)N(Cc4ccc(NC(=O)[C@H](C)O)cc4)c4ccccc43)[C@H]2C)cc1 | 0.585
18 | C=CCNC(=O)[C@@H]1[C@H]2C(=O)O[C@H](c3ccccc3)[C@H](c3ccccc3)N2[C@H](c2ccc(OCCO)cc2)[C@@]12C(=O)N(C(=O)OCCOC)c1ccc(C#CC3(O)CCCCCC3)cc12 | 0.552

Row | SMILES | composite z-score
19 | CC1CC/C=C\[C@H]2OC34C=CCN(Cn5nnc6ccccc65)C(=O)[C@H]3N(C(C)CO)C(=O)[C@@H]4C2C(=O)O1 (stereo partly specified) | -0.282
20 | COc1ccc([Si](C)(C)[C@H]2[C@H](CC(=O)N(CCO)Cc3ccccc3)O[C@@]3(C(=O)N(C)c4ccccc43)[C@@H]2C)cc1 | 0.877
21 | CO[C@H]1COC(=O)[C@H](CCSC)NC(=O)CC=C[C@@H](C)COC(=O)[C@@H](OCc2ccccc2)C=C[C@@H]1C | -0.226
22 | C=CCOC(=O)[C@@H]1[C@H]2C(=O)O[C@H](c3ccccc3)[C@H](c3ccccc3)N2[C@H](c2ccc(OCCOC(=O)[C@H]3C[C@H]4C(=O)N[C@@H](CCCCNC(C)=O)C(=O)N4[C@H]3c3ccc(O)cc3)cc2)[C@@]12C(=O)Nc1ccc(I)cc12 | 0.536
23 | O=[N+]([O-])c1ccc(C[n+]2ccc3ccc(O)cc3c2)o1 | 0.169
24 | COCCOC(=O)N1C(=O)[C@@]2(c3cc(C#CC4=CCCCC4)ccc31)[C@H](C(=O)NC[C@H](O)c1ccccc1)[C@H]1C(=O)O[C@H](c3ccccc3)[C@H](c3ccccc3)N1[C@@H]2c1ccccc1OCCO | 0.467
25 | CCOC(=O)C1=CC[C@@H](c2ccc(-c3ccc(OCc4ccccc4)cc3)c(OC)c2)N(S(=O)(=O)c2ccc(C)cc2)[C@H]1c1ccccc1 | 0.668
26 | COC(=O)[C@@]1(Cc2ccc(OC)cc2)[C@H]2c3cc(C(=O)N(C)C)n(Cc4ccc(C)c(F)c4F)c3C[C@H]2CN1C(=O)c1ccccc1 | 0.315
27 | CCCC=C(CCC)[C@@H](NS(=O)(=O)c1ccc(-c2ccccc2)cc1)c1ccc(C(=O)OC)cc1 | -0.198
28 | CCOC(=O)[C@H]1C/C=C/C[C@H](C(=O)OCC)C(=O)O[C@H]2[C@@H](OC)O[C@H](CO)[C@@H](OC(=O)Nc3ccc(Br)cc3)[C@@H]2OC1=O | 0.28
29 | C=C[C@H](OC)[C@@H](OC(=O)Nc1ccc(SC)cc1)c1ccc(O)c(F)c1 | 0.2
30 | COCCOC(=O)N1C(=O)[C@@]2(c3cc(C#CCNC(N)=O)ccc31)[C@H](c1ccc(OCCO)cc1)N1[C@H](c3ccccc3)[C@H](c3ccccc3)OC(=O)[C@H]1[C@@H]2C(=O)N1CCCCCCC1 | 0.209
31 | CN(C)c1ccc(C(O)C2C=CC3C(=O)NC(=O)C3N2Nc2ccc(Cl)cc2Cl)cc1 (stereo unspecified) | 0.294
32 | COCCOC(=O)N1C(=O)[C@@]2(c3cc(C#CCC(C(=O)OC)C(=O)OC)ccc31)[C@H](C(=O)N1CCN(c3ncccn3)CC1)[C@H]1C(=O)O[C@H](c3ccccc3)[C@H](c3ccccc3)N1[C@@H]2c1ccc(O)cc1 | 0.579
33 | COCCOC(=O)N1C(=O)[C@@]2(c3ccccc31)[C@H](C(=O)N1CCc3cc(OC)c(OC)cc3C1)[C@H]1C(=O)O[C@H](c3ccccc3)[C@H](c3ccccc3)N1[C@@H]2c1ccccc1OCCO | 0.66
34 | CC(C)=C1C(=O)C(c2ccccc2)=C2CN3C(=O)N(CCc4ccccc4)C(=O)[C@]3(Cc3ccccc3)[C@H]21 | 0.103
35 | CO[C@H]1COC(=O)CC=C[C@H](C)COC(=O)[C@@H](OCc2ccccc2)C=C[C@@H]1C | -1.11
36 | [N-]=[N+]=NCc1ccccc1C[C@@]1(C(=O)N2CCOCC2)N=C(c2ccc(OCCCO)cc2)O[C@@H]1c1ccccc1N=[N+]=[N-] | 0.819
